From PubChem BioAssay (NCATS)
Records with an inconclusive call do not appear. Activity calls are given as the source filed them. Calls follow the shape of the dose curve; as a rule, active = well fitted curve in the direction sought with a large enough effect; inconclusive = small, poorly fitted or top-dose-only effect, or another doubt; inactive = no such curve, though single readings can be large; an effect the other way counts as inactive or inconclusive.

How the values were obtained:
[1] = target: Glutathione peroxidase 1 (Homo sapiens) (UniProt P07203); assay: Primary qHTS Assay for Inhibitors of Recombinant Selenoprotein Glutathione Peroxidase 1 (GPX1) (AID 1845191); also: nearly all actives have a fitted effect of over 65% in size
Sequence of Glutathione peroxidase 1 (Homo sapiens) (P07203 whole entry, looked up): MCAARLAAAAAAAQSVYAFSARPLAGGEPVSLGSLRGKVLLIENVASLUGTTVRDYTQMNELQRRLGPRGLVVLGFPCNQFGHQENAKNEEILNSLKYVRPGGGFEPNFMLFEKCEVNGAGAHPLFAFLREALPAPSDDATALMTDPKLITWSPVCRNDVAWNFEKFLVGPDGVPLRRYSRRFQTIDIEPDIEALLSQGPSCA
Method in brief: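 GPX1 10 nM, GR 100 nM, GSH 1 mM, NADPH 0.5 mM, CHP 0.5 mM (final). 30-min cpd preincubation, RT. Ex340/Em450 read t=0, t=15 min.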

[2] = target: Phospholipid hydroperoxide glutathione peroxidase GPX4 (Homo sapiens) (UniProt P36969); assay: Primary qHTS Assay for Inhibitors of Recombinant Selenoprotein Glutathione Peroxidase 4 (GPX4) (AID 1845192); also: series mostly up to about 50 µM; % is scaled to controls: 0 for no effect and ±100 for the full control effect; nearly all actives have a fitted effect of over 65% in size
Sequence of Phospholipid hydroperoxide glutathione peroxidase GPX4 (Homo sapiens) (P36969 whole entry, looked up): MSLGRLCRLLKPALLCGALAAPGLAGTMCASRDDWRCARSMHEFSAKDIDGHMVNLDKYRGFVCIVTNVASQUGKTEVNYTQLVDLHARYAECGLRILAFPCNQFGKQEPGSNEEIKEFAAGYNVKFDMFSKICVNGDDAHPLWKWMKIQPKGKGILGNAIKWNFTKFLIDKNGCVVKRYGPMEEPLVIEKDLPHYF
Method in brief: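 qHTS, GR-coupled: GPX4 200 nM + cpd 30 min RT → GSH 1 mM, NADPH 0.5 mM, GR 100 nM → CHP 0.5 mM start; fluor 340/450 at t0 and t15 min; no-enzyme wells as control.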

[3] = target: Luciferin 4-monooxygenase (Photinus pyralis) (UniProt P08659); assay: Primary firefly luciferase (FLuc) qHTS assay for identification of artifact compounds. (AID 1845220); also: nearly all actives have a fitted effect of over 60% in size
Method in brief: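 In this counter-screen for luciferase artifacts, test compounds met substrate (10 uM each luciferin and ATP) before 10 nM enzyme started the reaction. Light output was measured 5 min later.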

[4] = Primary fluorescence-based thiol-reactive (MSTI) qHTS assay for identification of artifact compounds. (AID 1845221); also: nearly all actives have a fitted effect of over 65% in size; also: potency is read from the fitted curve at half-maximal effect;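 as to activity change, negative = thiol reactive: series mostly up to about 54 µM; thiol-reactive compounds lower the probe fluorescence signal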
Method in brief: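 Curve-fitted percent inhibition (4-parameter Hill) derived from fluorescence, Ex 525/Em 598 nm, scaled with Acetyl-MSTI and MSTI; 1 h incubation at room temperature.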

[5] = Viability counterscreen for antagonist of constitutive androstane receptor (CAR) against the NCATS DSHEA and TCM libraries (AID 1794837);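 also: compound exposure lasted 24 h before viability reading; 0% is about no effect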
Method in brief: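 Cell viability, CellTiter-Fluor, Ex/Em 405/540 nm, 1 h at 37C. HepG2-CYP2B6-hCAR, 2,500 cells/well; cpds + CITCO 48 uM final (antagonist mode), 24 h, 37C/5% CO2.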

[6] = Viability counterscreen for agonist of constitutive androstane receptor (CAR) against the NCATS DSHEA and TCM libraries (AID 1794838); also: 0% is about no effect
Method in brief: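 Viability by CellTiter-Fluor fluorescence, 405/540 nm, after 1 h at 37C. HepG2-CYP2B6-hCAR cells were exposed 24 h to test substances in presence of 0.75 uM PK11195 (final).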

[7] = target: Nuclear receptor subfamily 1 group I member 3 (Homo sapiens) (UniProt Q14994); assay: Primary qHTS for agonist of constitutive androstane receptor (CAR) against the NCATS DSHEA and TCM libraries (AID 1794839);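 also: HepG2 cells expressing human CAR with a CYP2B6 reporter plus PK11195 antagonist; 0% is about no effect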
Sequence of Nuclear receptor subfamily 1 group I member 3 (Homo sapiens) (Q14994 whole entry, looked up): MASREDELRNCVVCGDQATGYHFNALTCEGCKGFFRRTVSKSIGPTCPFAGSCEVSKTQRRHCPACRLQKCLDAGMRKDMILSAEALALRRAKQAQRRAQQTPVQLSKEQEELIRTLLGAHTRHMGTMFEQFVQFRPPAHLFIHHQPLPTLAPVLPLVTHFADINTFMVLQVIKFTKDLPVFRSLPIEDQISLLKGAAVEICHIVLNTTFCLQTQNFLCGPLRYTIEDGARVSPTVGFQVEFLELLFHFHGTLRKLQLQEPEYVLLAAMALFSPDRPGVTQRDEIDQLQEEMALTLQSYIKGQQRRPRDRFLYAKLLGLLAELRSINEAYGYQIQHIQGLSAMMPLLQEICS
Method in brief: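 Luminescence from ONE-Glo luciferase was the agonist read-out in HepG2-CYP2B6-hCAR cells exposed 24 h to test substances. Wells also held the CAR antagonist PK11195 at 0.75 µM final. Viability was by CellTiter-Fluor fluorescence.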

[8] = HepG2 viability counterscreen (readout 2: ATP content) against the NCATS DSHEA and TCM libraries (AID 1794840); also: 0% is about no effect
Method in brief: (§1)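 1,000 HepG2 cells/well, 4 h attach; compounds ~24 h, 37C/5% CO2. Readout 1: GF-AFC 25 uM final, 30 min, fluorescence 380/510 nm. Readout 2: CellTiter-Glo, 30 min RT, luminescence.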

[9] = HepG2 viability counterscreen (readout 1: protease activity) against the NCATS DSHEA and TCM libraries (AID 1794841);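 also: cells exposed to compounds for about 24 h before the protease read; 0% is about no effect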
Method in brief: as §1

[10] = test system: Nanoluciferase (engineered Oplophorus gracilirostris luciferase); assay: Primary Nanoluciferase (NLuc) qHTS assay for identification of artifact compounds. (AID 1845222);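 also: NLuc secreted into diluted conditioned medium of S16 cells; series mostly up to about 54 µM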
Method in brief: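 Using secreted nanoluciferase in S16 culture medium (0.22 um filtered, 1:55 dilution), compounds were preincubated 15 min at RT. Signal was generated with Nano-Glo reagent (1:100) over 5 min.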

O=C(O)[C@H](Cc1ccccc1)Oc1ccc(-c2ccccc2)cc1
inactive: Potency [1] | Potency [2] | Potency [3] | Potency [4]

O=C1OC(c2ccc(O)cc2)C(O)=C1Cc1ccccc1 (stereo not drawn)
inactive: Potency [1] | Potency [2] | Potency [3]

C=C1CCC(OC(C)=O)C2(C)CC3OC(=O)C(C)=C3CC12 (stereo not drawn)
inactive: Potency [1] | Potency [2] | Potency [3] | Potency [4]

CC(=O)OC(C)C(C)(O)C(=O)O[C@@H]1CC[C@]2(C)CC(=O)C(=C(C)C)C[C@H]2[C@]1(C)OC(C)=O (stereo partly drawn)
inactive: Potency [1] | Potency [2] | Potency [3] | Potency [4]

Cc1oc(S(=O)(=O)N2CCCCC2)cc1NC(=O)Nc1ccccc1
inactive: Potency [1] | Potency [2] | Potency [3]

C=C1CC[C@@]2(OC1)O[C@H]1CC3C4CC=C5C[C@@H](O[C@@H]6O[C@@H](C)[C@H](O)[C@@H](O)[C@H]6O)C[C@@H](O[C@@H]6O[C@H](C)[C@H](O)[C@H](O)[C@H]6O[C@@H]6O[C@@H](C)[C@H](O)[C@@H](O)[C@H]6O)[C@]5(C)C4CC[C@]3(C)[C@H]1[C@@H]2C (stereo partly drawn)
inactive: Potency [1] | Potency [2] | outcome [3] inactive [at 11.6 µM] | activity change, negative = thiol reactive [4] 170% [at 11.5 µM]

OC[C@H]1O[C@@H](OCCc2ccccc2)[C@H](O)[C@@H](O)[C@@H]1O
inactive: Potency [1] | Potency [2] | Potency [3]

COC(=O)C1=COC(OC2OC(CO)C(O)C(O)C2O)C2C(C)CC(=O)C12O (stereo not drawn)
inactive: Potency [1] | Potency [2] | Potency [3]

Cc1ccccc1-n1nc(-c2c(-c3ccc(F)cc3)nn3c2NC[C@@H](CO)C3)ccc1=O
inactive: Potency [1] | Potency [2] | Potency [3] | Potency [4]

CC(=O)O[C@@H]1C[C@@H](C)[C@](O)(CCC2=CC(=O)OC2)[C@@]2(C)CCCC(C)(C)C12 (stereo partly drawn)
inactive: outcome [5] | outcome [6] | outcome [7] | outcome [8] | outcome [9] | Potency [1] | Potency [2] | Potency [3] | Potency [4] | Potency [10]

COc1cc(C2OCC3(O)C(c4ccc(O[C@@H]5O[C@H](CO)[C@@H](O)[C@H](O)[C@H]5O)c(OC)c4)OCC23O)ccc1O (stereo partly drawn)
inactive: Potency [1] | Potency [2] | Potency [3] | Potency [4]

C/C=C(/C)C(=O)O[C@@H]1C[C@@H](OC(=O)/C(C)=C\C)[C@@]2(C)C3C(=O)C=C(C)C2C3C1(C)C
inactive: Potency [1] | Potency [2] | Potency [3] | Potency [4]

O=C(Cn1c2ccccc2c2nc3n(c(=O)c21)CCS3)N1CCCC1
inactive: Potency [1] | Potency [2] | Potency [3] | Potency [4]

C/C=C1\[C@H](O[C@@H]2O[C@H](CO)[C@@H](O)[C@H](O)[C@H]2O)OC=C(C(=O)O)[C@H]1CC(=O)OCCc1ccc(O)cc1
inactive: Potency [1] | Potency [2] | Potency [3]

COc1c(C)c(OCC(O)C(C)(C)O)cc2c1CNC2=O (stereo not drawn)
inactive: Potency [1] | Potency [2] | Potency [3]

C=C(CCO[C@@H]1O[C@H](CO)[C@@H](O)[C@H](O)[C@H]1O)C(=O)O
inactive: Potency [1] | Potency [2] | Potency [3]

Cc1c(F)cc(C(=O)NC2CC2)cc1-c1ccc(C(=O)NCC(C)(C)C)cn1
inactive: Potency [1] | Potency [2] | Potency [3] | Potency [4]

COc1ccc(/C=C/C(N)=O)cc1OC
inactive: Potency [1] | Potency [2] | Potency [3]

CC/C=C\C(O)C(O)C1=C(C)C(=O)C2(O1)C(=O)NC(OC)(C(=O)c1ccccc1)C2O (stereo not drawn)
active: Potency [4] 4.62 µM
inactive: Potency [1] | Potency [2] | Potency [3]

Cn1nccc1-c1ccccc1Oc1ccc(S(=O)(=O)Nc2nccs2)cc1C#N
inactive: Potency [1] | Potency [2] | Potency [3] | Potency [4]

CC(=O)OC1CC(C(C)(C)O)OC2CCC3(C)OC4=C(C(=O)C=C5C(C)C(OC(C)=O)C6(C)C(C)OC546)C(O)C3C12C (stereo not drawn)
inactive: Potency [1] | Potency [2] | Potency [3] | Potency [4]

COc1ccc(OC)c(C2C(C#N)=C(N)Oc3n[nH]c(-c4ccc5ccccc5c4)c32)c1 (stereo not drawn)
inactive: Potency [1] | Potency [2] | Potency [3] | Potency [4]

O=C(OCC1=C[C@@H](O)[C@@H]2C=CO[C@@H](O[C@@H]3O[C@H](CO)[C@@H](O)[C@H](O)[C@H]3O)[C@H]12)c1ccc(O)cc1
inactive: outcome [5] | outcome [6] | outcome [7] | outcome [8] | outcome [9] | Potency [1] | Potency [2] | Potency [3] | Potency [10]
active: Potency [4] 10.3 µM

C=C[C@H]1[C@H](O[C@@H]2O[C@H](CO)[C@@H](O)[C@H](OC(=O)/C=C/c3ccc(O)c(OC)c3)[C@H]2O)OC=C2C(=O)OCC[C@]21O
inactive: Potency [1] | Potency [2] | Potency [3]

C[C@]12CC[C@@H]3c4ccc(O)cc4CC[C@H]3[C@@H]1C[C@@H](O[C@@H]1O[C@H](C(=O)O)[C@@H](O)[C@H](O)[C@H]1O)[C@@H]2O
inactive: Potency [1] | Potency [2] | Potency [3] | Potency [4]
